Compounds with a hit are over-represented: about 3.5% of the library has one in this group of screens.
UGM FP inh: M. tuberculosis UGM enzyme inhibitors, primary screen, biochemical, fluorescence polarization, single point; UDP-galactopyranose mutase (Mycobacterium tuberculosis (strain ATCC 25618 / H37Rv)), …; purified UGM, fluorescence polarization probe displacement; inhibition, % at 10 µM; 320,000 compounds, 0.06% hits; AID 504406, 2011; in the data active means inhibition above about 10%, passing the limit was not always enough
GDH-TPI counter-1: GDH-TPI coupling enzyme inhibitors, primary screen, artefact control for M. tuberculosis FBA inhibitor project, biochemical, absorbance, full deck; 360,000 compounds, 1.2% hits; inhibition, % at 4.8 µM; GDH-TPI coupled enzyme counterscreen, NADH absorbance; AID 588335, 2011; in the data active means inhibition above about 30%;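 further: 0% = DMSO wells and 100% = wells lacking the enzyme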
FBA Mtb inh: Mtb FBA enzyme inhibitors, primary screen, biochemical, fluorescence, strain H37Rv; Fructose-bisphosphate aldolase (Mycobacterium tuberculosis (strain ATCC 25618 / H37Rv)), …; purified M. tuberculosis FBA, fluorescence read-out; inhibition, % at 1 µM; 360,000 compounds, 2.3% hits; AID 588726, 2011;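 further: 0% = vehicle and 100% = reference inhibitor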
Target sequence (P9WQA3 whole entry, looked up): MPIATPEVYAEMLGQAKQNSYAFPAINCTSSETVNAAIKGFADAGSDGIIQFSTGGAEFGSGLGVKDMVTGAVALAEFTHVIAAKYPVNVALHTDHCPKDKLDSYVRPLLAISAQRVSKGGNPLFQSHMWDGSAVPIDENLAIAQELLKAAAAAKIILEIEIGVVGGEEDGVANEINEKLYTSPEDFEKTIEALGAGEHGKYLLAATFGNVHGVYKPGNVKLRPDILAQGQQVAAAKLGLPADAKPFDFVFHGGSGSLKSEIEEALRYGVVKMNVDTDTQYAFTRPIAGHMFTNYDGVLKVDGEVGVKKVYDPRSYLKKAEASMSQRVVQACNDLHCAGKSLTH
Rv3671c protease: Rv3671c serine protease inhibitors, primary screen, biochemical, fluorescence polarization, M. tuberculosis H37Rv; P9WHR9; inhibition, % at 5.96 µM; 320,000 compounds, 0.048% hits; AID 2606, 2010; in the data active means inhibition above about 38%;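 further: extracellular domain of Rv3671c used as enzyme; 0% = enzyme with DMSO and 100% = no enzyme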
Mtb bLac sens: beta-lactam sensitization of Mtb H37Rv, H37Rv. M. tuberculosis H37Rv growth with meropenem, percent inhibition. inhibition, % at 25 µM. 330,000 compounds, 0.27% hits. AID 434955, 2010; call rule not given here;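 further: growth measured after seven days incubation then overnight dye step; 0% = bacteria only wells and 100% = bacteria with antibiotic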
Mtb FBA inh conf: M. tuberculosis aldolase blockers, biochemical, fluorescence, strain H37Rv, confirmation. shares compounds with FBA Mtb inh. purified M. tuberculosis FBA, fluorescence read-out. inhibition, % at 1 µM. 5,600 compounds, 78% hits;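 further: 0% = vehicle wells and 100% = reference inhibitor wells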
GDH-TPI counter-2: GDH-TPI coupling enzyme inhibitors, artefact control for M. tuberculosis FBA inhibitor project, biochemical, fluorescence, high throughput | GDH-TPI coupled enzyme counterscreen | inhibition, % at 1 µM | shares compounds with FBA Mtb inh | 5,600 compounds, 81% hits | AID 652141, 2013; in the data active means inhibition above about 10%
GDH-TPI DR: GDH-TPI coupling enzyme inhibitors, dose response, artefact control for M. tuberculosis FBA inhibitor project, biochemical, fluorescence, IC50; shares compounds with FBA Mtb inh; GDH-TPI coupled enzyme assay, artifact counterscreen; IC50, µM; 170 compounds, 79% hits; call rule not given here
Active calls of the source: *; . = no result given; + = active, no number. Unless noted, no stated cut-off is given here; in the data, active means inhibition above about 27%; inactive means the rest.

SMILES | UGM FP inh | GDH-TPI counter-1 | FBA Mtb inh | Rv3671c protease | Mtb bLac sens | Mtb FBA inh conf | GDH-TPI counter-2 | others
CCCn1nnnc1NCc1c(F)cccc1Cl | -0.1 | -2.3 | 68.3* | 8.0 | 2.8 | -6.6 | -6.5
C/C=C(\C)C(=O)OC(C)(C)[C@H]1Cc2cc3ccc(=O)oc3cc2O1 | 1.2 | 5.9 | 93.5* | 0.1 | -1.5 | + | +
CC(C)NC(=O)COc1ccc2c(c1)C(=O)CC(C)(C)O2 | 6.8 | 9.1 | 71.3* | 4.9 | 4.9 | + | 186.5*
Cc1ccc2nc3c(cc(C(=O)NCCN4CCOCC4)c(=N)n3CCCN3CCOCC3)c(=O)n2c1 | 0.4 | 5.4 | 78.3* | -10.6 | -4.6 | 61.3* | 42.3*
COc1cc(C(=O)NCC(=O)OC(C)C(=O)Nc2ncc(Cl)cc2Cl)cc(OC)c1OC (stereo not given) | 2.9 | -3.7 | 48.2* | -5.2 | 11.6 | 68.9* | 73.6*
Cc1ccc(CN2CCSc3ccc(C(=O)NCc4ccccn4)cc32)cc1 | 0.7 | 15.6 | 65.6* | -16.8 | -4.1 | 96.8* | 66.6*
Cc1[nH]c2ccc(C(=O)N3CCN(c4ccc(F)cc4)CC3)cc2c1C | 1.2 | 9.5 | 30.3* | 2.7 | 2.2 | 158.2* | 119.8*
COc1ccc(C(C)(C)C)cc1NC(=O)COC(=O)CSCc1c(C)noc1C | . | 3.5 | 4.3 | . | . | . | .
CCN(CC(=O)N1CCC(C(N)=O)CC1)S(=O)(=O)c1ccc(Cl)cc1 | 3.1 | 2.8 | -0.2 | -4.8 | -0.5 | . | .
CC(=O)Nc1ccc(NC(=O)C2Cc3c(-c4ccc5c(c4)OCO5)ccnc3O2)cc1 (stereo not given) | . | 6.2 | 33.0* | . | . | 9.4 | 0.9
CC(=O)N1CCC2(CC1)CC(=O)c1cc(OCC(=O)N3CCC4(CC3)OCCO4)ccc1O2 | 6.3 | 8.8 | 58.0* | -6.4 | -2.7 | 27.3* | 25.5*
COC(=O)C1=C(c2ccc(-c3ccccc3)c(F)c2)C[C@@H]2CC[C@H]1N2C(=O)NCCNC(C)=O | 0.0 | 3.1 | 42.9* | 5.0 | -2.5 | 45.3* | 37.8*
CCN(CC)S(=O)(=O)c1ccc(C(=O)Nc2cc(S(=O)(=O)N3CCOCC3)ccc2O)cc1 | -1.8 | 8.9 | -1.6 | 1.9 | 3.5 | . | .
Cc1ccc(C(=O)CC(c2cccs2)S(=O)(=O)c2ccc(C)cc2)cc1 (stereo not given) | 0.6 | 2.2 | 101.5* | -6.7 | 7.1 | 61.2* | 28.9*
COc1ccc2nc(C(c3ccc(C)cc3)n3c(-c4ccccc4Br)nc4ccccc43)[nH]c2c1 (stereo not given) | . | . | 52.4* | . | . | + | +
C=C(C)COc1ccc2c(CC)cc(=O)oc2c1 | 0.7 | 0.7 | 39.9* | 4.7 | -2.5 | 84.8* | 69.1*
CCn1cc(CN2CCCC(C(=O)c3ccc(-c4ccccc4)cc3)C2)cn1 (stereo not given) | -1.6 | -3.1 | -3.4 | -0.5 | 42.0 | . | .
NC(=O)C1(N2CCCCC2)CCN(C(=O)c2cccn3c(=O)c4cc(Cl)ccc4nc23)CC1 | 1.3 | 28.9 | 39.9* | 7.0 | -10.8 | -2.0 | -5.8
O=C(NCC1CC1)C1Cc2c(-c3cccc(F)c3)ccnc2O1 (stereo not given) | . | 9.8 | 2.3 | . | . | . | .
Cc1ccc2c(CN3CCN(CCO)CC3)cc(=O)oc2c1C | 0.9 | 2.4 | -0.6 | -3.7 | -5.3 | . | .
CC[C@@]1(O)C(=O)OCc2c1cc1n(c2=O)Cc2cc3ccccc3nc2-1 | 1.0 | . | . | -5.0 | 0.5 | . | .
C[C@@H](NC(=O)c1coc(=O)c(Br)c1)c1ccccc1 | -0.4 | 32.5* | 81.0* | 5.3 | 14.9 | 72.4* | 51.9*
CC(=O)OC(C)(C)C1Cc2cc3ccc(=O)oc3cc2O1 (stereo not given) | 3.1 | 10.3 | 104.1* | -3.2 | -0.6 | 0.3 | -1.5
Cc1ccn2c(NC(C)(C)C)c(-c3cccs3)nc2c1 | -0.5 | -3.8 | 33.2* | -0.1 | -5.3 | + | +
CC(C)NS(=O)(=O)c1ccc(OCC(=O)Nc2ccc(F)cc2)cc1 | 1.8 | 4.5 | 4.5 | -3.0 | 4.8 | . | .
SMILES | UGM FP inh | GDH-TPI counter-1 | FBA Mtb inh | Rv3671c protease | Mtb bLac sens | Mtb FBA inh conf | GDH-TPI counter-2 | others
CCCCOC(=O)c1ccc(NC(=O)C(=O)CC(=O)c2ccc(OC)cc2)cc1 | 1.0 | 15.1 | 3.5 | 4.0 | 89.8 | . | .
N=c1c(S(=O)(=O)c2ccc(Cl)cc2)cc2c(=O)n3ccccc3nc2n1CCc1ccccc1 | 2.8 | 2.4 | 3.0 | -5.7 | 59.2 | . | .
Cc1[nH]c(C(=O)N/N=C/c2ccc(N(C)C)cc2)c(C)c1C(=O)N/N=C/c1ccc(N(C)C)cc1 | -2.2 | 45.5* | 27.6* | 4.3 | 7.6 | 59.9* | 43.8*
COc1cccc(CNC(=S)Nc2ccc3c(c2)c(=O)n(C)n3Cc2ccc(F)cc2)c1 | . | 3.0 | 28.8* | . | . | 129.8* | 93.9*
Cn1c(=O)c2cc(NC(=O)Cc3ccccc3F)ccc2n1C/C=C/c1ccccc1 | . | 8.9 | 62.1* | . | . | + | +
Cc1c(O)c(CN2CCCCC2)cc2c1oc(=O)c1ccccc12 | -2.2 | 0.6 | 2.7 | 2.9 | 97.7 | . | .
Cc1cc(O)c(-c2cc(O)c(C)cc2O)cc1O | 0.7 | -5.7 | 37.1* | 0.8 | -8.0 | 103.9* | 82.5*
CC(C)(C)c1ccc(C(=O)Nc2nnc(C3=COCCO3)o2)cc1 | -1.9 | 4.1 | -0.1 | 2.9 | 94.1 | . | .
CC(C)=CC(=O)O[C@@H]1Cc2cc3ccc(=O)oc3cc2OC1(C)C | 0.3 | 18.7 | 34.1* | -5.1 | 3.1 | + | +
Cc1oc2c(C)c3oc(=O)c(CCC(=O)O)c(C)c3cc2c1-c1ccccc1 | -2.8 | 6.0 | 1.6 | -8.6 | -3.7 | . | .
CSCC[C@H](N)C(=O)N1CCC(C(=O)N[C@H](C)C(=O)NC(C)c2ccccc2)CC1 (stereo not given in full) | 1.3 | 0.0 | -0.3 | -1.5 | -1.7 | . | .
COCO/C=C(\NC(C)=O)c1ccccc1 | -2.0 | -13.2 | 1.8 | -5.4 | 2.9 | . | .
CCOC(=O)Nc1nnc(/C=C/c2ccc(OC)cc2)s1 | -2.4 | 36.0* | 33.2* | 2.1 | 21.8 | -2.8 | -7.2

High-throughput results from PubChem.
